Measurements taken from PubChem BioAssay AID1159580 (chemical genetic matrix, 2015).
Where “and” joins values, the source holds several entries; their conditions need not be identical. Identical values can stand only once. Hit rate of the full screen: of about 5,500 compounds, about 2,000 (36%) were called active. Another 18% or so got no clear call; they are omitted. Cut-off read from the data, not from the text of the source: active = normalized growth mostly below about 0.91 (no sharp cut-off); inconclusive = no clear call, values can overlap the other calls; inactive = mostly above about 0.92. This is one part of the list.

Assay: chemical genetic growth profiling, strain panel (AID 1159580);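 note: tested at 20 µM; growth read once vehicle control cultures reached saturation at 30 °C; 1 = growth at the plate median or of vehicle wells; lower values mean less growth of the strain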
Conditions: S. cerevisiae deletion strains, growth OD

Measured: normalized growth

CC1=C(C(C)O)C2=NC1C=c1[nH]c(c(C)c1C(C)O)=Cc1[nH]c(c(CCC(=O)O)c1C)C=c1[nH]c(c(C)c1CCC(=O)O)=C2 (configuration not stated)
inactive: locus YAL013W, strain DEP1, hits give low values 0.937 | locus YAL021C, strain ccr4, hits give low values 0.982 | locus YAL026C, strain drs2, hits give low values 0.988 | locus YAL030W, strain snc1, hits give low values 0.995 | locus YBL061C, strain skt5, hits give low values 0.986 | locus YBR009C, strain hhf1, hits give low values 0.986 | locus YBR021W, strain FUR4, hits give low values 0.998 | locus YBR023C, strain chs3, hits give low values 0.986 | locus YBR171W, strain sec66, hits give low values 0.994 | locus YBR229C, strain ROT2, hits give low values 1 | locus YBR231C, strain swc5, hits give low values 0.988 | locus YBR279W, strain paf1, hits give low values 1.01 | locus YCL011C, strain gbp2, hits give low values 0.994 | locus YCL016C, strain dcc1, hits give low values 0.986 | locus YCL029C, strain bik1, hits give low values 1.02 | locus YCL061C, strain MRC1, hits give low values 0.989 | locus YCL069W, strain vba3, hits give low values 0.99 | locus YCR088W, strain abp1, hits give low values 0.985 | locus YDL005C, strain med2, hits give low values 0.995 | locus YDL035C, strain GPR1, hits give low values 0.976 | locus YDL040C, strain nat1, hits give low values 0.998 | locus YDL074C, strain BRE1, hits give low values 0.956 | locus YDL101C, strain DUN1, hits give low values 0.999 | locus YDL185W, strain tfp1, hits give low values 1 | locus YDL192W, strain arf1, hits give low values 0.989 | locus YDR001C, strain nth1, hits give low values 1 | locus YDR069C, strain doa4, hits give low values 0.999 | locus YDR101C, strain arx1, hits give low values 1.01 | locus YDR137W, strain rgp1, hits give low values 1.04 | locus YDR150W, strain NUM1, hits give low values 0.997 | locus YDR159W, strain sac3, hits give low values 0.946 | locus YDR162C, strain NBP2, hits give low values 0.897 | locus YDR195W, strain ref2 0.935 | locus YDR297W, strain sur2, hits give low values 0.986 | locus YDR318W, strain mcm21, hits give low values 1.01 | locus YDR334W, strain swr1, hits give low values 0.993 | locus YDR335W, strain msn5, hits give low values 1 | locus YDR388W, hits give low values 1.02 | locus YDR392W, strain spt3, hits give low values 0.839 | locus YDR502C, strain sam2, hits give low values 0.977 | locus YEL003W, strain gim4, hits give low values 0.977 | locus YEL037C, strain rad23, hits give low values 1 | locus YEL061C, strain CIN8 (second series), hits give low values 0.996 | locus YEL061C, strain CIN8, hits give low values 0.995 | locus YER015W, strain faa2, hits give low values 1.01 | locus YER016W, strain bim1, hits give low values 0.989 | locus YER110C, hits give low values 1.03 | locus YER111C, strain swi4, hits give low values 0.986 | locus YER155C, strain BEM2 (second series), hits give low values 0.998 | locus YER155C, strain BEM2, hits give low values 0.995 | locus YER167W, strain BCK2, hits give low values 0.96 | locus YFR010W, strain ubp6, hits give low values 0.999 | locus YGL078C, strain dbp3, hits give low values 1.03 | locus YGL086W, strain mad1, hits give low values 0.968 | locus YGL167C, strain pmr1, hits give low values 0.995 | locus YGL173C, strain kem1, hits give low values 0.983 | locus YGL227W, strain vid30, hits give low values 0.993 | locus YGL240W, strain doc1, hits give low values 0.945 | locus YGL248W, strain PDE1, hits give low values 1.01 | locus YGL253W, strain hxk2, hits give low values 1 | locus YGR078C, strain PAC10, hits give low values 0.984 | locus YGR135W, strain pre9, hits give low values 0.973 | locus YGR252W, strain gcn5, hits give low values 1 | locus YHR013C, strain ard1, hits give low values 0.931 | locus YHR027C, strain rpn1, hits give low values 1 | locus YHR030C, strain SLT2, hits give low values 1.01 and 1.06 | locus YHR079C, strain IRE1 (second series), hits give low values 1.01 | locus YHR079C, strain IRE1, hits give low values 1.05 | locus YHR094C, strain hxt1, hits give low values 1.02 | locus YHR129C, strain ARP1, hits give low values 1 | locus YHR142W, strain chs7, hits give low values 1.01 | locus YHR200W, strain rpn10, hits give low values 0.986 | locus YIL066C, strain RNR3, hits give low values 0.98 | locus YIL073C, strain SPO22, hits give low values 1.12 | locus YIL125W, strain kgd1, hits give low values 1.02 | locus YIR030C, strain dcg1, hits give low values 1.01 | locus YJL092W, strain hpr5, hits give low values 0.992 | locus YJL095W, strain BCK1 (second series), hits give low values 0.994 | locus YJL095W, strain BCK1, hits give low values 0.982 and 1.06 | locus YJL115W, strain asf1, hits give low values 0.977 | locus YJL129C, strain trk1, hits give low values 0.949 | locus YJL134W, strain LCB3, hits give low values 1 | locus YJL154C, strain vps35, hits give low values 0.995 | locus YJL164C, strain tpk1, hits give low values 0.986 | locus YJL166W, strain qcr8, hits give low values 0.966 | locus YJL168C, strain set2, hits give low values 1 | locus YJL187C, strain SWE1 (second series), hits give low values 1
